Laboratory results from PubChem BioAssay.
Activity calls are given as the source filed them. Unless noted, how the calls were made is not given here.

Tests used:
[1] = compound effects on lung adenocarcinoma cell viability – A549, calcein-AM fluorescence, 48 h, basal, profiling panel (AID 1162); settings: higher = more signal; further: test concentration not given here
[2] = compound effects on differentiated 3T3-L1 adipocyte viability – cell-based, 3T3-L1 adipocytes, calcein-AM fluorescence, 48 h, basal, profiling panel (AID 1163); settings: 3T3-L1 adipocytes viability, higher = more signal; further: test concentration not given here
[3] = compound effects on hepatocellular carcinoma cell viability – HepG2, calcein-AM fluorescence, 48 h, basal, profiling panel (AID 1164); settings: higher = more signal; further: test concentration not given here
[4] = compound effects on multiple myeloma cell viability – MM1S, calcein-AM fluorescence, 48 h, basal, profiling panel (AID 1165); settings: higher = more signal;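 further: viability of MM1S multiple myeloma cells under basal unstimulated conditions; test concentration not given here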
[5] = calcein-AM signal in unstimulated myeloma cells – cell-based, calcein-AM fluorescence, 48 h, PK04 Diversity Set, profiling panel (AID 1166); settings: RPMI8226 myeloma viability, higher = more signal;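 further: cells grown under basal conditions without added stimulus; test concentration not given here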
[6] = JC-1 mitochondrial signal, unstimulated HepG2 cells – cell-based, JC-1 fluorescence, 24 h, 100 nL compound, profiling panel (AID 1167); settings: HepG2 mitochondrial potential, higher = more signal; further: test concentration not given here
[7] = JC-1 mitochondrial signal, unstimulated adipocytes – cell-based, JC-1 fluorescence, 3T3-L1 adipocytes, 24 h, 100 nL compound, profiling panel (AID 1168); settings: JC-1 mitochondrial fluorescence, higher = more signal, called active from +8 up or from −8 down; further: test concentration not given here
[8] = JC-1 mitochondrial signal, unstimulated myeloma cells – cell-based, JC-1 fluorescence, RPMI8226, 24 h, 100 nL compound, profiling panel (AID 1169); settings: JC-1 mitochondrial potential fluorescence, higher = more signal; further: test concentration not given here
[9] = JC-1 mitochondrial signal, unstimulated MM1S myeloma – cell-based, JC-1 fluorescence, 24 h, 100 nL compound, profiling panel (AID 1170); settings: MM1S mitochondrial potential, higher = more signal; further: test concentration not given here
[10] = resazurin metabolic signal in A549 cells – cell-based, resazurin fluorescence, 24 h, PK04 Diversity Set, profiling panel (AID 1171); settings: A549 viability, higher = more signal, called active from +8 up or from −8 down; further: test concentration not given here
[11] = resazurin metabolic signal in HepG2 cells – cell-based, resazurin fluorescence, 24 h, PK04 Diversity Set, profiling panel (AID 1172); settings: HepG2 viability, higher = more signal; further: test concentration not given here
[12] = budding yeast growth changes without added modifier – OD600, strain BY4716, 24 h, basal condition, primary screen (AID 1173); settings: S. cerevisiae BY4716 growth, OD600, 24 h; higher = more signal, called active from +8 up or from −8 down
[13] = viability profiling in MM1S myeloma cells – cell-based, resazurin fluorescence, basal, 24 h, PK04 Diversity Set, profiling panel (AID 1174); settings: higher = more signal, called active from +8 up or from −8 down; further: test concentration not given here
[14] = molecular target: Dihydroorotate dehydrogenase (quinone), mitochondrial (Plasmodium falciparum (isolate 3D7)) (UniProt Q08210); test: inhibition of P. falciparum DHODH – biochemical, C-terminal His tag, absorbance 600 nm, primary screen (AID 1175); settings: PfDHODH enzyme, DCIP absorbance 600 nm; higher = more signal, called active from +8 up or from −8 down;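 further: recombinant parasite enzyme with a five histidine tag at its C terminus; test concentration not given here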
[15] = inhibition of PAO1 biofilm formation – strain PAO1, LB-PBS medium, absorbance 600 nm, primary screen (AID 1176); further: test concentration not given here; settings: P. aeruginosa PAO1 growth/biofilm, A600, 12 h; higher = more signal
[16] = growth modulation of vineyard yeast isolate – strain RM11-1a, OD600, basal, 24 h, primary screen (AID 1177);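 further: cultures grown under basal conditions with no added stressor; test concentration not given here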; settings: S. cerevisiae RM11-1a growth, OD600, 24 h; higher = more signal, called active from +8 up or from −8 down
[17] = growth of efflux-deficient E. coli DRC39 – strain DRC39, OD650, 24 h, E. coli filamentation inducers, primary screen (AID 1178);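 further: growth measured as culture turbidity by optical density at 650 nm; test concentration not given here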; settings: E. coli DRC39 acrAB, higher = more signal, called active from +8 up or from −8 down
[18] = growth of efflux-deficient E. coli DRC39 – strain DRC39, OD650, 48 h, E. coli filamentation inducers, primary screen (AID 1179);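 further: screen aims at cell division blockers that make cells filament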; settings: E. coli DRC39 delta-acrAB growth, higher = more signal, called active from +8 up or from −8 down
[19] = viability profiling in RPMI8226 myeloma cells – cell-based, resazurin fluorescence, basal, 24 h, PK04 Diversity Set, profiling panel (AID 1180); settings: higher = more signal;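 further: RPMI8826 multiple myeloma cell line at 5000 cells per well; test concentration not given here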
[20] = molecular target: E3 ubiquitin-protein ligase XIAP (Homo sapiens) (UniProt P98170); test: small molecules binding XIAP protein – biophysical, small-molecule microarray, fluorescence 635 nm, primary screen (AID 1181); settings: higher = more signal;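 further: score merges 667 nm emission and signal to noise over triplicate slides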
Chain of E3 ubiquitin-protein ligase XIAP (Homo sapiens) (P98170 whole entry, looked up): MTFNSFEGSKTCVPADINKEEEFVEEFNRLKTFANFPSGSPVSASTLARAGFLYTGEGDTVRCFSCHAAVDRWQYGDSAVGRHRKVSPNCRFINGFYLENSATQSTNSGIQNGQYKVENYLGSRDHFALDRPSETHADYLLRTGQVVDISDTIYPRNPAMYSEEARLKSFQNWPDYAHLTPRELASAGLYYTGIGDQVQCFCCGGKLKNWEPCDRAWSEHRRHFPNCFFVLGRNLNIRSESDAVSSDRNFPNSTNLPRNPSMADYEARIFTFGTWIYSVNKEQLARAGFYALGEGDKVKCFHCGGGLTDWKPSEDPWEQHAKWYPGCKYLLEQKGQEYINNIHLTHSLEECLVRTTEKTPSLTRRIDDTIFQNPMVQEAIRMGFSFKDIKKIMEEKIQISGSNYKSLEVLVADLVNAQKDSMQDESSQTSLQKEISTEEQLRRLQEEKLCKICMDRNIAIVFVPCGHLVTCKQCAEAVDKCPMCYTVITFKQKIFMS

Chain of Dihydroorotate dehydrogenase (quinone), mitochondrial (Plasmodium falciparum (isolate 3D7)) (Q08210 whole entry, looked up): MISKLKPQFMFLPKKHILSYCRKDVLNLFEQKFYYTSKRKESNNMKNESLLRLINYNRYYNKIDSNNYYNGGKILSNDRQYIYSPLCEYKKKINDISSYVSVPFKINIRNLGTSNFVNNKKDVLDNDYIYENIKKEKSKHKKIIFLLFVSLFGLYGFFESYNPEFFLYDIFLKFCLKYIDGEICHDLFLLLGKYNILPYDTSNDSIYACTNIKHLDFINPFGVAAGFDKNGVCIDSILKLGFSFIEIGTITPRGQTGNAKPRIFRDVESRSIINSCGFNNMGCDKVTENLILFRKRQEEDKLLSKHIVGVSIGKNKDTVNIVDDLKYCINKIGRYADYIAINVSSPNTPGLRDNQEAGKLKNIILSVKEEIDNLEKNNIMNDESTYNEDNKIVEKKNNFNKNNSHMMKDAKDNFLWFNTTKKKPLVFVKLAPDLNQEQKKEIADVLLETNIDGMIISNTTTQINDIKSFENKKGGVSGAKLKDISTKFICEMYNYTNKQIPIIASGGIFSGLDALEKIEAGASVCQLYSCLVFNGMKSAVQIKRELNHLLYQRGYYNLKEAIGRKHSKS

| Compound | z-score [1] | z-score [2] | z-score [3] | z-score [4] | z-score [5] | z-score [6] | z-score [7] | z-score [8] | z-score [9] | z-score [10] | z-score [11] | z-score [12] | z-score [13] | composite z-score [14] | z-score [15] | z-score [16] | z-score [17] | z-score [18] | z-score [19] | composite z-score [20] |
| --- | --- | --- | --- | --- | --- | --- | --- | --- | --- | --- | --- | --- | --- | --- | --- | --- | --- | --- | --- | --- |
| COC(=O)[C@@]1(Cc2ccc(F)cc2)[C@H]2c3cc(C(=O)N4CCCC4)n(C)c3C[C@H]2CN1C(=O)c1ccccc1 | -0.893 | 0.502 | -0.429 | -1.63 | -1.01 | 1.29 | -1 (inactive) | -0.392 | -0.206 | 1.13 (inactive) | 0.0015 | -1.24 (inactive) | -0.698 (inactive) | -0.316 (inactive) | 0.523 (inactive) | 0.309 (inactive) | -0.359 (inactive) | -0.482 (inactive) | -0.069 | 0.49 |
| O=C1C2C=CC(C(O)c3ccco3)N(Nc3ccccc3)C2C(=O)N1c1ccccc1 (stereo not given) | 0.133 | -1.03 | 0.473 | 0.249 | 0.458 | -0.45 | 0.255 (inactive) | -0.364 | -0.267 | 0.649 (inactive) | 0.875 | -0.633 (inactive) | -0.321 (inactive) | 1.05 (inactive) | -0.283 (inactive) | 0.829 (inactive) | -0.706 (inactive) | 0.154 (inactive) | 0.628 | -0.0264 |
| CCOC(=O)C[C@H]1[C@H](OC(=O)c2ccccc2-c2ccccc2)[C@@H](NC(=O)c2ccccc2)c2cc(OCCCO)ccc2N1C(=O)c1ccccc1 | -0.164 | -0.603 | -0.56 | -0.162 | -0.559 | -0.127 | -0.0812 (inactive) | -0.485 | 0.318 | -0.336 (inactive) | -0.632 | 0.474 (inactive) | -0.287 (inactive) | 0.374 (inactive) | -0.0582 (inactive) | 0.383 (inactive) | -0.536 (inactive) | -0.508 (inactive) | -0.0741 | 0.0871 |
| COc1cc(C(O)C2C=CC3C(=O)N(Cc4ccccc4)C(=O)C3N2n2cnnc2)cc(OC)c1OC (stereo not given) | 1.39 | -0.356 | 1.67 | 0.599 | 1.46 | 0.576 | 0.328 (inactive) | 0.251 | 0.588 | -0.538 (inactive) | 0.462 | -0.786 (inactive) | 0.129 (inactive) | -1.12 (inactive) | 1.6 (inactive) | -1.27 (inactive) | 0.904 (inactive) | 0.759 (inactive) | 0.0011 | 0.0546 |
| O=C(CS)NCCCCCNC(=O)[C@@H]1C[C@@H]2C(=O)N[C@@H](Cc3ccccc3)C(=O)N2[C@@H]1c1cccc(OCCO)c1 | 0.688 | -0.284 | 1.18 | 0.57 | 0.521 | 1.51 | 0.19 (inactive) | -0.203 | -0.156 | -0.488 (inactive) | -0.528 | 0.0575 (inactive) | -0.513 (inactive) | -0.148 (inactive) | 0.0067 (inactive) | 0.647 (inactive) | 0.403 (inactive) | 0.801 (inactive) | -0.0412 | -0.0911 |
| CCOC(=O)C1=CCC(c2ccccc2)N(S(=O)(=O)c2ccc([N+](=O)[O-])cc2)C1 (stereo not given) | -0.482 | -1.19 | -1.07 | -0.259 | 0.0811 | -1.73 | -0.483 (inactive) | 0.602 | -1.37 | 0.217 (inactive) | 0.21 | 1.36 (inactive) | -1.12 (inactive) | 0.243 (inactive) | -0.0196 (inactive) | 0.993 (inactive) | -0.495 (inactive) | 0.0062 (inactive) | -0.927 | -0.113 |
| O=C1C2C=CC(C(O)c3ccc4c(c3)OCO4)N(Nc3ccccc3)C2C(=O)N1c1ccccc1 (stereo not given) | -0.587 | -0.756 | -0.634 | -0.427 | 0.0871 | -1.47 | -1.19 (inactive) | 0.558 | -0.636 | 0.773 (inactive) | -0.0551 | 0.939 (inactive) | -0.793 (inactive) | 0.0433 (inactive) | 0.338 (inactive) | 0.581 (inactive) | -0.0005 (inactive) | -0.387 (inactive) | -0.827 | -0.0524 |
| COCCOC(=O)N1C(=O)[C@@]2(c3ccccc31)[C@H](c1ccccc1OCCO)N1[C@H](c3ccccc3)[C@H](c3ccccc3)OC(=O)[C@H]1[C@@H]2C(=O)N1CCCCCCC1 | -0.785 | 1 | 0.104 | -2.51 | -1.75 | 0.179 | -0.256 (inactive) | -0.641 | -1.07 | -0.585 (inactive) | 0.293 | 1.7 (inactive) | -0.097 (inactive) | 0.054 (inactive) | 2.48 (inactive) | 1.39 (inactive) | 0.542 (inactive) | -1.15 (inactive) | -0.353 | 1.57 |
| CC(C)[Si]1(C(C)C)OCc2cc(-c3ccc(-c4ccc(Cl)c(Cl)c4)o3)nc(CCc3ccccc3)c21 | 0.305 | 0.405 | 0.165 | -3.2 | -4.26 | -2.07 | 0.945 (inactive) | -0.838 | -1.72 | 1.4 (inactive) | 0.822 | -3.49 (inactive) | -1.64 (inactive) | 0.393 (inactive) | 0.149 (inactive) | -0.302 (inactive) | 1.46 (inactive) | 0.643 (inactive) | -0.0096 | -0.185 |
